# In the library only some 1.8% were active in any assay of this set; here they are far more common.
# PTHR1 agonist: PTHR1 (human) receptor agonism | 410,000 compounds, 0.075% hits | Q03431 | Potency, µM (titrated, usually from 115 µM), for inactives: at the highest dose activation, usual class: activators | HEK293 GP2 PTHR1 cells, GloSensor cAMP luminescence, 1 h; also: nearly all actives have a fitted effect of over 55% in size
#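 HEK-293-derived GP2 cells expressing PTHR1 and a GloSensor cAMP reporter, 3,000/well, plated overnight, given luciferin plus IBMX (each 0.5 mM as added) for 1 h at 37 °C, then compound for 1 h at 37 °C. Luminescence was read after 15 min at room temperature.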
# RGS4 inhibitor: inhibitors of human regulator of G protein signaling 4. Transcreener GDP fluorescence polarization, RGS4-accelerated GTP hydrolysis. Potency, µM (highest dose often 114 µM), inactives show at the top dose activity change, negative = inhibition, usual class: inhibitors. 390,000 compounds, 0.039% hits. P49798; also: % is scaled to controls: 0 for no effect and ±100 for the full control effect; nearly all actives have a fitted effect of over 75% in size
#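 MLSMR compounds (23 nl, pin-transferred) preincubated 10 min at room temperature with a 500nM (2x) first reagent, then RGS4 at 900nM (2x) plus Transcreener GDP mix added; fluorescence polarization (620/688 nm) read before and after 90 min at 30 °C.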
# KAT2A inh: GCN5L2 (KAT2A) acetyltransferase inhibition; GCN5L2 HAT assay, ThioGlo1 CoA-SH fluorescence; Potency, µM (top dose mostly 58.9 µM), inactives show at the highest dose activity change, negative = inhibition, usual class: inhibitors; 390,000 compounds, 0.21% hits; also: % is scaled to controls: 0 for no effect and ±100 for the full control effect
#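 Compounds, pin-transferred from DMSO stocks, meet 20nM GCN5L2 for 15 min before the reaction begins with H3(1-25) peptide (75uM) and acetyl-CoA (70uM). Thiol-reactive ThioGlo1 reports CoA release over 20 min at room temperature.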
# GLP1R inv ag: GLP-1 receptor (human) inverse agonism; P43220; HEK293 GLP-1R CRE-luciferase, luminescence, 24 h; GLP-1R form is constitutively active; Potency, µM (highest dose often 38.3 µM), inactives show at the top dose activity change, negative = inhibition, hits mostly inhibitors; 410,000 compounds, 1.6% hits; also: % is scaled to controls: 0 for no effect and ±100 for the full control effect; nearly all actives have a fitted effect of over 55% in size
#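 Luminescence readout: a drop in cAMP-driven luciferase signal flags inverse agonism at a constitutively active GLP-1R stably expressed in HEK293. Compound exposure lasted 24 hr at 37 deg C, 5% CO2.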
# GLP1R ag: GLP-1 receptor (human) agonism; P43220; HEK293 GLP-1R CRE-luciferase, luminescence, 4-6 h; cells express a hypersensitive GLP-1R form; Potency, µM (doses to about 45.6 µM), for inactives: at the top dose activation, actives largely listed as activators; 380,000 compounds, 0.007% hits; also: % of control where 0% means no effect
# GLP1R cytotox: cytotoxicity in counter-screen for GLP-1R inverse agonists. HEK293 cAMP-luciferase reporter cells, luminescence, 24 h. Potency, µM (series often up to 38.3 µM), for inactives: at the top dose activity change, negative = inhibition, actives largely listed as inhibitors. 410,000 compounds, 0.13% hits. AID 624418;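 also: loss of luciferase light is scored as toxicity; % is scaled to controls: 0 for no effect and ±100 for the full control effect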
#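 Luminescence readout: signal drop marks cytotoxicity. Plated cells grew 12 h at 37 °C, 5% CO2, received 23 nL compound for 24 h, then got luciferase reagent, read after 12 min at RT.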
# The depositor's hits bear a star; i = inactive; ? = inconclusive; · = no result shown; [ ] = remark or other dose. Calls follow the shape of the dose curve; as a rule, active = well fitted curve in the direction sought with a large enough effect; inconclusive = small, poorly fitted or top-dose-only effect, or another doubt; inactive = no such curve, though single readings can be large; an effect the other way counts as inactive or inconclusive. Potency is read from the fitted curve at half-maximal effect.
SMILES,PTHR1 agonist,RGS4 inhibitor,KAT2A inh,GLP1R inv ag,GLP1R ag,GLP1R cytotox
CCCOc1ccc(NC(=O)CC2C(=O)N(CC)C(=S)N2Cc2cccs2)cc1 (stereo not given),-15.4%,-21.6%,-21.7%,10µM*,-0.5%,-27.7%
CCc1ccc(OCc2ccc(C(=O)O)o2)cc1,-92.4%,-2.7%,-2.8%,3.98µM*,-5.8%,17.2%
CC(O)CNc1nc2ccccc2n1-c1ncnc2sc3c(c12)CCC3 (stereo not given),-19.9%,-29.5%,-2.3%,10µM*,0.3%,?
O=C(CC[C@H]1O[C@@H](n2cnc3c(NC(=O)c4ccccc4)ncnc32)[C@H](O)[C@@H]1O)NCc1ccco1,-17.9%,·,·,12.8%,-6.1%,0.6%
COc1ccc(-c2cc(NC=O)c3ncc(-c4ccc(OC)c(OC)c4)n3c2)c(OC)c1,3.4%,·,·,-52.7%,2.51µM*,?
N#Cc1nc(-c2ccco2)oc1N1CCN(C(c2ccccc2)c2ccccc2)CC1,-7.2%[57.5 µM],3.9%,-2.1%,10µM*,3.2%,-5.0%
CCOC(=O)C1(CCCc2ccccc2)CCN(CC(O)CO)CC1 (stereo not given),-9.2%,-11.0%,2.9%,?,4.2%,0.2%
Cc1ccc(C(=O)CSc2nnc(-c3ccco3)n2Cc2ccccc2)cc1,-3.9%[57.5 µM],-28.6%[11.4 µM],-4.3%,?,8.0%,-15.7%
CCn1cc(C(=O)NCc2ccc(F)cc2)c(=O)c2cc(S(=O)(=O)N(C)C)ccc21,-5.5%,16.6%,4.4%,4.6%,·,-0.5%
C=CCn1cc(C(=O)OCC)c(=O)c2cc(F)c(F)cc21,-30.3%,-31.4%,0.0%,4.3%,-2.0%,19.5%
C=C1CC(COc2ccc3c(C)c(Cl)c(=O)oc3c2)(c2ccccc2)OC1=O (stereo not given),-35.6%,?,·,?,-40.3%,?
CC(=O)CCc1ccc(OCC(=O)Nc2cccc(S(=O)(=O)N(C)c3ccccc3)c2)cc1,-83.7%,-14.8%,-6.2%,11.2µM*,3.2%,7.8%
COc1ccc(C2=Nc3ccccc3N(C(=O)c3ccc(C(F)(F)F)cc3)C2C(=O)NCc2ccccc2)cc1 (stereo not given),-11.3%,·,·,6.31µM*,·,16.8%
O=C(O)CC/C=C\CC[C@H]1[C@@H](N2CCCCC2)[C@@H](O)C[C@@H]1OCc1ccc(-c2ccccc2)cc1,·,8.44µM*,-6.2%,·,·,·
COc1ccc(-c2nc3ccccn3c2Nc2ccccc2C)cc1,·,28.4%,·,·,·,·
Cc1ccc(S(=O)(=O)N2CCCCC2)cc1NC(=O)CNC(C)c1ccc(Cl)c(Cl)c1 (stereo not given),-56.4%,-8.9%,-7.5%,2.82µM*,-5.4%,-16.5%
CCOc1cccc(CC(=O)N2CCc3c([nH]c4ccc(OC)cc34)C2c2ccc(F)cc2)c1OCC (stereo not given),i,13.9%,-6.8%,-5.0%,0.2%,-3.6%
O=C(NCCCN1CCOCC1)c1ccc(Sc2ccc(Br)cc2)c([N+](=O)[O-])c1,i,1.5%,-7.9%,-61.9%,4.7%,0.4%
CCCCc1nn2c(C)c(-c3ccc(OCC)cc3)nc2s1,-13.6%,8.8%,-8.0%,10µM*,·,-11.8%
CCN(CC)CCNC(=S)NC(=O)c1cn(-c2ccccc2)nc1-c1ccc(OC)cc1,14.4%,0.0%,0.2%,5.01µM*,19.1%,?

# Source: PubChem (National Center for Advancing Translational Sciences (NCATS))
